Reference: PubChem BioAssay (NCI)
Compounds without any hit were thinned out: in the full panel of roughly 83,000, 20% have a hit.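 Method: cells in 96-well plates; compound added at one concentration; 48 h incubation; percent growth measured; values under 10 scored active.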 A number with no mark means an inactive call. Active and inactive are the calls of the source.

Columns and labels:
Assay in all cases: NCI-60 one-dose screen, 48 h (100 = growth as untreated, 0 = no growth, -100 = all killed)
Details in all cases: 10 µM unless noted
SR leukemia = test system: SR leukemia
RPMI-8226 leukemia = test system: RPMI-8226 leukemia
OVCAR-8 ovarian = test system: OVCAR-8 ovarian
OVCAR-5 ovarian = test system: OVCAR-5 ovarian
OVCAR-4 ovarian = test system: OVCAR-4 ovarian
SK-OV-3 ovarian = test system: SK-OV-3 ovarian
IGROV1 ovarian = test system: IGROV1 ovarian
OVCAR-3 ovarian = test system: OVCAR-3 ovarian
HS 578T breast = test system: HS 578T breast
NCI/ADR-RES ovarian = test system: NCI/ADR-RES ovarian
T-47D breast = test system: T-47D breast
BT-549 breast = test system: BT-549 breast
MDA-MB-435 melanoma = test system: MDA-MB-435 melanoma
SW-620 colon = test system: SW-620 colon
MCF7 breast = test system: MCF7 breast
HCT-116 colon = test system: HCT-116 colon
HCC-2998 colon = test system: HCC-2998 colon
KM12 colon = test system: KM12 colon

SMILES	growth (SR leukemia)	growth (RPMI-8226 leukemia)	growth (OVCAR-8 ovarian)	growth (OVCAR-5 ovarian)	growth (OVCAR-4 ovarian)	growth (SK-OV-3 ovarian)	growth (IGROV1 ovarian)	growth (OVCAR-3 ovarian)	growth (HS 578T breast)	growth (NCI/ADR-RES ovarian)	growth (T-47D breast)	growth (BT-549 breast)	growth (MDA-MB-435 melanoma)	growth (SW-620 colon)	growth (MCF7 breast)	growth (HCT-116 colon)	growth (HCC-2998 colon)	growth (KM12 colon)
CC(C)(CO)N(CCO)CCO	99.5%	95%	110%	93.1%	110%	109%	113%	112%	113%	102%	112%	101%	108%	111%	100%	106%	105%	106%
COc1ccc(C2C(C#N)=C(N)Oc3c2sc2c(Br)cccc32)cc1 (stereo unspecified)	8.82% (active)	12.5%	35.1%	50.5%	64.4%	35.2%	42.7%	10.6%	41.8%	6.27% (active)	27.2%	34.4%	-18.1% (active)	32%	13.1%	22.4%	56.8%	27.5%
COC(=O)c1c2c(c(C)[n+]([O-])c1C)C(=O)C=CC2=O	20.2%	-24.8% (active)	-6.72% (active)	-61.1% (active)	-16.6% (active)	90.3%	-38.2% (active)	-8.77% (active)	0.0938% (active)	-19.8% (active)	-12.6% (active)	-90.3% (active)	-61.4% (active)	-19.5% (active)	-59.4% (active)	-14% (active)	-61.3% (active)	4.57% (active)
COc1ccc(OC)c(Nc2nnc(-c3ccc(Cl)cc3)o2)c1	79.7%	90.4%	85.5%	82.4%	10.5%	90.7%	81.1%	31.8%	51.4%	71.9%	59.9%	81.9%	84.6%	86.2%	91.6%	31.1%	104%	66.4%
COc1cccc(Nc2ccnc3[nH]c4ccc([N+](=O)[O-])cc4c23)c1	31.5%	65.2%	32.2%	110%	27.2%	47.5%	33.1%	46.9%	27.8%	44.4%	41.8%	80.3%	-24.4% (active)	56.5%	19.7%	24.5%	84.8%	27.2%
CC1O[C@@H]2C[C@@](O)([C@H]1O)n1c3ccccc3c3c4c(c5c6ccccc6n2c5c31)C(=O)NC4=O (stereo partly specified)	32%	55.3%	63.3%	72.8%	66.8%	48.4%	67.6%	55.4%	82.6%	80.7%	8.92% (active)	36.3%	43.1%	35.4%	22.3%	15.6%	73.4%	22.8%
CCOC(=O)C/C(=N\Nc1cc(=O)[nH]c2ccc(Cl)cc12)C(=O)OCC	47%	57.2%	110%	98.9%	107%	123%	97.6%	110%	94.9%	95.8%	102%	99.3%	102%	93.8%	96.5%	100%	97.4%	102%
Nc1c(C(=O)Nc2ccccn2)sc2nc3c(cc12)C(O)CCC3 (stereo unspecified)	14.4%	2.23% (active)	36.5%	46.7%	59.4%	17.4%	47.9%	-19.1% (active)	6.09% (active)	17.7%	15%	58.2%	-44.6% (active)	21.8%	13.2%	30.5%	70.7%	18.3%
O=C1c2cccnc2C(=O)c2c1c(C(=O)OCCCN1CCCCC1)c1ccccn21	-15.8% (active)	-28.3% (active)	-32% (active)	-19.2% (active)	-61.8% (active)	-40.6% (active)	-5% (active)	0.168% (active)	-16% (active)	-13.3% (active)	24%	-24.1% (active)	-41.5% (active)	-60.1% (active)	-42% (active)	-20.3% (active)	-35.7% (active)	-33.2% (active)
CN1CCN(CCCOc2ccc3ncnc(Nc4ccc(Oc5cccc(F)c5)c(Cl)c4)c3c2)CC1	1.08% (active)	-30.1% (active)	31.6%	25.4%	3.58% (active)	8.4% (active)	-5.39% (active)	0.254% (active)	42.3%	41.9%	20.8%	90.4%	-84.8% (active)	-71.9% (active)	3.01% (active)	-63.6% (active)	-40% (active)	6.17% (active)
COc1ccc(C2=CN3CC=CCC3CC2=O)cc1 (stereo unspecified)	90.3%	97.9%	91%	106%	109%	106%	111%	102%	98.3%	107%	90.6%	90.7%	106%	101%	105%	93.1%	100%	104%
COc1cc(/C=C\c2cc(/C=C\c3ccc(O)c(OC)c3)n(C(=O)CNc3ccc(Cl)cc3)n2)ccc1O	3.39% (active)	17.4%	28.2%	86.9%	56.6%	21.1%	36.7%	22.9%	30%	21%	31%	24.3%	-7.11% (active)	24.9%	13.8%	7.69% (active)	48.6%	20.2%
CC1(C)O[C@H]2OC3CCC(=O)CC3(O)[C@H]2O1 (stereo partly specified)	107%	96%	98.2%	107%	110%	94.9%	108%	104%	97%	102%	91.8%	104%	112%	105%	108%	95.1%	98.7%	102%
COc1cc(C(=O)c2c(-c3ccccc3)oc3c(OC)cccc23)cc(OC)c1O	11.1%	23.9%	20.4%	45.7%	42.1%	45.1%	18.8%	0.78% (active)	4.85% (active)	10.5%	44%	11.7%	-30.4% (active)	22.7%	14.1%	10.2%	-3.66% (active)	16.6%
CCCNc1nc2ccccc2c2c(=O)c3cccc(Cl)c3sc12	82.7%	103%	95.4%	96.5%	81.9%	88.4%	70.1%	111%	114%	101%	51.8%	99%	101%	97.8%	31.2%	72.4%	103%	90.4%
NS(=O)(=O)c1ccc(N/C=C/C(=O)c2cc3ccccc3oc2=O)cc1	78.1%	98.4%	104%	106%	87.5%	83.4%	91.5%	101%	92.4%	97.8%	89.1%	95.5%	100%	95.5%	68.8%	97.1%	109%	98.2%
O=C1c2cc3c(cc2-c2c1c1ccc(Cl)cc1c(=O)n2C[C@H](O)CO)OCO3	-2.7% (active)	-11.9% (active)	3.37% (active)	-7.3% (active)	4.86% (active)	-2% (active)	8% (active)	-17.3% (active)	26.2%	3.2% (active)	-6.44% (active)	1.39% (active)	-59.7% (active)	-4.07% (active)	-1.79% (active)	-25.6% (active)	4.32% (active)	-14.4% (active)
